One may read the inhibition as the drop in the measured response relative to a control, in per cent.

For test [1], the target named is T1, Serine/threonine-protein kinase Nek9 (Homo sapiens) (UniProt Q8TD19).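 Also: each value is a mean percent inhibition of NEK9.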
T1 sequence (whole entry): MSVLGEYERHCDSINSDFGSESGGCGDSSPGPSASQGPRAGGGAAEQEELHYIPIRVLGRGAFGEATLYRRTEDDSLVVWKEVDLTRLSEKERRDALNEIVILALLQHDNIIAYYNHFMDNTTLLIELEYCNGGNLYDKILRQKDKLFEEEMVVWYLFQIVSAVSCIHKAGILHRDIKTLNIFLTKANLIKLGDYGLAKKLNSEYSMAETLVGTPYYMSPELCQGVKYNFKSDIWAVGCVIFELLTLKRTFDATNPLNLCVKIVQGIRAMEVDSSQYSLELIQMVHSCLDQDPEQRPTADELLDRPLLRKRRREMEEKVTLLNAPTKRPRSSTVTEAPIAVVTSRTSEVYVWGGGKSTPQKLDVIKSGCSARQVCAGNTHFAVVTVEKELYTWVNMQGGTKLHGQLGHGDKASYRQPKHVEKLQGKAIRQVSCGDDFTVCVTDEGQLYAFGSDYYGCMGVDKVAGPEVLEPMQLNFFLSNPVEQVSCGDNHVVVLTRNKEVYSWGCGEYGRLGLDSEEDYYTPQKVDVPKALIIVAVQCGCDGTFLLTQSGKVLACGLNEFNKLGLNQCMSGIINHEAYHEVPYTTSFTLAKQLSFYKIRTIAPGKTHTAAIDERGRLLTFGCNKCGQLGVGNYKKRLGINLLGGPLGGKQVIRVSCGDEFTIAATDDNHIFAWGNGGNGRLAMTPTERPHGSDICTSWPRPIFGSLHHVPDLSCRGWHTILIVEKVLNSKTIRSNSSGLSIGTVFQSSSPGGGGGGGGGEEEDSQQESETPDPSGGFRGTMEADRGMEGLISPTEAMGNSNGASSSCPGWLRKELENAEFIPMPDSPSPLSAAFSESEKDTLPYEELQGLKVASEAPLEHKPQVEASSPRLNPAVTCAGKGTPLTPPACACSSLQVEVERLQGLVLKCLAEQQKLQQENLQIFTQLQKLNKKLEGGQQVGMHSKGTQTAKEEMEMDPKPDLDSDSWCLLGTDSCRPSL
The following applies: at 1 µM.

Test [2] addresses Serine/threonine-protein kinase PLK1 (Homo sapiens) (UniProt P53350). The following applies: at 0.1 µM.
For test [3] the target is unchanged. The following applies: at 1 µM.
Test [4] concerns the target T2, Dual specificity protein kinase TTK (Homo sapiens) (UniProt P33981).
T2 sequence (whole entry): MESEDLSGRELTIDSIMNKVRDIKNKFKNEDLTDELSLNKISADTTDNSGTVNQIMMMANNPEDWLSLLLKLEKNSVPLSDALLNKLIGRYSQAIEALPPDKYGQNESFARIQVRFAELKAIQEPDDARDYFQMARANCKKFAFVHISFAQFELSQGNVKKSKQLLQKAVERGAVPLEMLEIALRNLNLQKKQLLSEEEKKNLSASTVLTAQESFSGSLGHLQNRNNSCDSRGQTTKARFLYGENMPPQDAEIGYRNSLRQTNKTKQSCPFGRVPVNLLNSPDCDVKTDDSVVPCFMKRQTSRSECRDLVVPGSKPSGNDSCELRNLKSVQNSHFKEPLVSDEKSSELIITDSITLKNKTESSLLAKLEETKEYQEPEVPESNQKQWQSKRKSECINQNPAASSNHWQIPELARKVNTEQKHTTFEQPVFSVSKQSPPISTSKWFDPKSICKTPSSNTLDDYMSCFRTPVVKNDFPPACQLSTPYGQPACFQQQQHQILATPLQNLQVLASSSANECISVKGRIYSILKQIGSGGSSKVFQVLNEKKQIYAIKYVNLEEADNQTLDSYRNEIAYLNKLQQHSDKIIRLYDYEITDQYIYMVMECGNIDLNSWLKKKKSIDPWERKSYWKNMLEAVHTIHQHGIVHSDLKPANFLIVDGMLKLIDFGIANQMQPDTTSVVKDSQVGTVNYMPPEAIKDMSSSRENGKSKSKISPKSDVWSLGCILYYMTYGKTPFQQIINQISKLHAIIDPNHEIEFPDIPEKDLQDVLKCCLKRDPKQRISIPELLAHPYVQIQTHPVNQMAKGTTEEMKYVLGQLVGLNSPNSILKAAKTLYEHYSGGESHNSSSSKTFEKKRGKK
The following applies: at 0.1 µM.

Test [5] concerns T3, Receptor-type tyrosine-protein kinase FLT3 (Homo sapiens), P36888 [D835Y].
T3 sequence (whole entry): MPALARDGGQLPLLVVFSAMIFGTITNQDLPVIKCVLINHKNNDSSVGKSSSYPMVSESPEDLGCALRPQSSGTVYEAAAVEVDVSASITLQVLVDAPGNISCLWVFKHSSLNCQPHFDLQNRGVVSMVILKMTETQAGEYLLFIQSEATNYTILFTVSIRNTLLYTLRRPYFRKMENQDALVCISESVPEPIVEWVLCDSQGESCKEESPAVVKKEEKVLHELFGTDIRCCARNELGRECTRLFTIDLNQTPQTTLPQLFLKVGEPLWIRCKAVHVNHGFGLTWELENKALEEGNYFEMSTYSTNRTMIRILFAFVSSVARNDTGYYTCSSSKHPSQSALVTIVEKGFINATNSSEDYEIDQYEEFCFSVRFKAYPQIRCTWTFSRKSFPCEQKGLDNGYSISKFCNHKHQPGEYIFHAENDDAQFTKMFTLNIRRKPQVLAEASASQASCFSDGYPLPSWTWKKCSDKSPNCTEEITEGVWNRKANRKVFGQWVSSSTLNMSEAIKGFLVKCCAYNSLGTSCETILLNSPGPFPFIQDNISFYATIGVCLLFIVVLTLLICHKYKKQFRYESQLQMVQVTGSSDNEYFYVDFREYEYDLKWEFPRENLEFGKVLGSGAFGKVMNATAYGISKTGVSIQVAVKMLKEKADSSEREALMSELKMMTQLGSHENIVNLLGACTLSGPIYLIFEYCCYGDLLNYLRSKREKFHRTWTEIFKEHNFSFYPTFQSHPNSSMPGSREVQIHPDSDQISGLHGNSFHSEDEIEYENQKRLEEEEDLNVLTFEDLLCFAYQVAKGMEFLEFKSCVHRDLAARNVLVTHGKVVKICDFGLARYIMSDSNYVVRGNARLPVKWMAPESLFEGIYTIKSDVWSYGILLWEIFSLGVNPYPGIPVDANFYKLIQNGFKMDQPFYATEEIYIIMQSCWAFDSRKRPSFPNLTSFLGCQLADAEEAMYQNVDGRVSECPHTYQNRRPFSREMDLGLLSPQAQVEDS
The following applies: at 1 µM.

Test [6] addresses Vascular endothelial growth factor receptor 3 (Homo sapiens) (UniProt P35916). To be noted: at 0.1 µM.
The target is the same in test [7]. To be noted: at 1 µM.
Test [8] addresses Macrophage colony-stimulating factor 1 receptor (Homo sapiens) (UniProt P07333). The following applies: at 0.1 µM.
For test [9] the target is unchanged. The following applies: at 1 µM.
Test [10] concerns the target Tyrosine-protein kinase Fyn (Homo sapiens) (UniProt P06241). To be noted: at 0.1 µM.
For test [11] the target is unchanged. To be noted: at 1 µM.
Test [12] has as its target Tyrosine-protein kinase HCK (Homo sapiens) (UniProt P08631). To be noted: at 0.1 µM.
The target is the same in test [13]. To be noted: at 1 µM.
The target in test [14] is Insulin-like growth factor 1 receptor (Homo sapiens) (UniProt P08069). To be noted: at 0.1 µM.
Test [15] shares this target. To be noted: at 1 µM.
Test [16] deals with Insulin receptor (Homo sapiens) (UniProt P06213). The following applies: at 0.1 µM.
Test [17] shares this target. To be noted: at 1 µM.
In test [18] the target is Insulin receptor-related protein (Homo sapiens) (UniProt P14616). The following applies: at 0.1 µM.
The target is the same in test [19]. To be noted: at 1 µM.
In test [20] the target is T4, Tyrosine-protein kinase ITK/TSK (Homo sapiens) (UniProt Q08881).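 Also: mean percent inhibition of ITK from the GSK PKIS screen.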
T4 sequence (whole entry): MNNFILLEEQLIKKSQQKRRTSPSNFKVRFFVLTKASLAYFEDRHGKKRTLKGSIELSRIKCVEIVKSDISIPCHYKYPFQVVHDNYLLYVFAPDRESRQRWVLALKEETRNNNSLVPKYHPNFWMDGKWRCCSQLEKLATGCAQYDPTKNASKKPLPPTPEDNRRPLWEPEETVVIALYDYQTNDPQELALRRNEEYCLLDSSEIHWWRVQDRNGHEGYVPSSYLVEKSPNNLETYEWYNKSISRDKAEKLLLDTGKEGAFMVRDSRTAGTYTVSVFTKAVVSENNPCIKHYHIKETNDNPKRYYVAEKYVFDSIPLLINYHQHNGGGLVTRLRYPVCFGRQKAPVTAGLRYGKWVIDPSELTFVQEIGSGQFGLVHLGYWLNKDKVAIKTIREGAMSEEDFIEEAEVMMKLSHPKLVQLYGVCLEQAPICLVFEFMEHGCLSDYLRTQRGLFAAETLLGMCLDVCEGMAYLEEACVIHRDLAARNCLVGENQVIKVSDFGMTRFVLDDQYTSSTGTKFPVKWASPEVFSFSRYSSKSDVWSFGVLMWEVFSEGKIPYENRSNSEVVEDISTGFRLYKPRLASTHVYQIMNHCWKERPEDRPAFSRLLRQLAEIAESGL
The following applies: at 0.1 µM.

Structures are written as SMILES.

Sequence of Vascular endothelial growth factor receptor 3 (Homo sapiens) (P35916 whole entry): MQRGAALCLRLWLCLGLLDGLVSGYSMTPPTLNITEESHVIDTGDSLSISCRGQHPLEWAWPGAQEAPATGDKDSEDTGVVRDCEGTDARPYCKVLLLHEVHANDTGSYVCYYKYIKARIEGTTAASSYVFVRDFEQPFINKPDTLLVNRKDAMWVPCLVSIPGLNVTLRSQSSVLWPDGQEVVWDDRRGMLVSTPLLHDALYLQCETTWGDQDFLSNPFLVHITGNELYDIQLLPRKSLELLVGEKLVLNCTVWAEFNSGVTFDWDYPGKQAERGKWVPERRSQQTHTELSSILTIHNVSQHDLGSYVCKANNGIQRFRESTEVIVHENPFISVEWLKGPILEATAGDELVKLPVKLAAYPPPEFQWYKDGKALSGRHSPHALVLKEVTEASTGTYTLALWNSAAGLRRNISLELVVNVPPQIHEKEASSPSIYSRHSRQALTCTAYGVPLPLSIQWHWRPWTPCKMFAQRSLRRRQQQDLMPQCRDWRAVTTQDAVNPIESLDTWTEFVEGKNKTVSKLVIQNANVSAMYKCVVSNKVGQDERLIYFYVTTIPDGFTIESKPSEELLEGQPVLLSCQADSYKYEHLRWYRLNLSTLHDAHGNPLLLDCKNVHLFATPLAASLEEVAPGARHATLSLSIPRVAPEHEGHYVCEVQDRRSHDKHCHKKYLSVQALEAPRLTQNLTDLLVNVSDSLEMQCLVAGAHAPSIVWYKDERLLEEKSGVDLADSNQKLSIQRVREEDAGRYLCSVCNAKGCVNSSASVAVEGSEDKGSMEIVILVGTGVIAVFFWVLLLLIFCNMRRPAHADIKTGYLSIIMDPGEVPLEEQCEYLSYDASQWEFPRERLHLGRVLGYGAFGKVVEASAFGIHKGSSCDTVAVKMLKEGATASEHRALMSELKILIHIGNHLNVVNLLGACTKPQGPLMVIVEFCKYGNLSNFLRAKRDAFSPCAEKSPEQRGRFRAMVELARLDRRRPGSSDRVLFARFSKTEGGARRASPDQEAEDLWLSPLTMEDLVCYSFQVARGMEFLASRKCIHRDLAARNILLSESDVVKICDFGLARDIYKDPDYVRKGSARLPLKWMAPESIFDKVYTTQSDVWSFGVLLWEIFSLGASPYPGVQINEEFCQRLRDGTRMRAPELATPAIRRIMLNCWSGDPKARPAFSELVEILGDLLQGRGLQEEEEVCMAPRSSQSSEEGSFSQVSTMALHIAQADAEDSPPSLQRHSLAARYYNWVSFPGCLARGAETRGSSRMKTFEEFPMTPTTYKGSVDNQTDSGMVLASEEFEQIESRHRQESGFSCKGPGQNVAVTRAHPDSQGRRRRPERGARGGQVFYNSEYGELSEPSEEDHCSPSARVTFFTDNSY
Sequence of Macrophage colony-stimulating factor 1 receptor (Homo sapiens) (P07333 whole entry): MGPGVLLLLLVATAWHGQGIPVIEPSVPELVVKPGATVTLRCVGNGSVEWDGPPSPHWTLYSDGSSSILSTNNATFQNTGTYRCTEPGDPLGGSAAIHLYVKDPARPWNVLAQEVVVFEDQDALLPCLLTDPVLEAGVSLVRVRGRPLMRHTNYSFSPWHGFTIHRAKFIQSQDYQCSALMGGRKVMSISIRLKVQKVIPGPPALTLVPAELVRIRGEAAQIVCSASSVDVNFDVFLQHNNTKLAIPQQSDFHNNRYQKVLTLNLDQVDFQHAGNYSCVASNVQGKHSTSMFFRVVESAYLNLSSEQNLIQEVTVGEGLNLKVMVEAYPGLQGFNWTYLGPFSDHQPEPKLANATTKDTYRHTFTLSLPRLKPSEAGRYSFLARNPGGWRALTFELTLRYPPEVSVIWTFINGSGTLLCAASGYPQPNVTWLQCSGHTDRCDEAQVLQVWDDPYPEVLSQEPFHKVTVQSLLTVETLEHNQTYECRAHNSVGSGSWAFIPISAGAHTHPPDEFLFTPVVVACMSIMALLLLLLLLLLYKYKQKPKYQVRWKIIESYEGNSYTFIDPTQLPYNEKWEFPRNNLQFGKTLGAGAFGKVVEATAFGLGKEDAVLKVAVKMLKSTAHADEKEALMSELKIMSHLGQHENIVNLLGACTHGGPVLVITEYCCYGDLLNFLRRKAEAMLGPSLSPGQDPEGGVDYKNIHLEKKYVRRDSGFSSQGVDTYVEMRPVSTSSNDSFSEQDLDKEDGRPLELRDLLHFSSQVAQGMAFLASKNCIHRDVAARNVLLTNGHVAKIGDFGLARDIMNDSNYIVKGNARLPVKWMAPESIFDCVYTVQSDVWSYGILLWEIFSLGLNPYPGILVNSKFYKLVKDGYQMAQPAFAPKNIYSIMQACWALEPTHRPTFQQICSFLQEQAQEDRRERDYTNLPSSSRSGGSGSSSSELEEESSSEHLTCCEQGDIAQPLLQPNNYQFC
Sequence of Tyrosine-protein kinase HCK (Homo sapiens) (P08631 2-526 limits assumed): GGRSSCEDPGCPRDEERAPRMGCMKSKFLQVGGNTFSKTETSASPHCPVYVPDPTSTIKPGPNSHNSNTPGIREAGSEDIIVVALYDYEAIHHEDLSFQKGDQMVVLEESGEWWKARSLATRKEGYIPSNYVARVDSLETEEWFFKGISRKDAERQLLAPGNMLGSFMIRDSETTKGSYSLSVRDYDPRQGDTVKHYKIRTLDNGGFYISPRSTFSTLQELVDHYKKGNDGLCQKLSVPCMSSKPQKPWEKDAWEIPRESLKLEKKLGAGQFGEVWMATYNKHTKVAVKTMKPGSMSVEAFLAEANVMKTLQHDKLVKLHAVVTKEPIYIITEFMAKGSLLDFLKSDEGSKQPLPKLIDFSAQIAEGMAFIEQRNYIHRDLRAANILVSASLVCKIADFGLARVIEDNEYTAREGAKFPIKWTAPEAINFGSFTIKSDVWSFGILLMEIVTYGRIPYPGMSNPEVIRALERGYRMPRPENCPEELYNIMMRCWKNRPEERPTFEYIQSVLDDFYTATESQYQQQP
Sequence of Insulin receptor (Homo sapiens) (P06213 28-758 limits assumed): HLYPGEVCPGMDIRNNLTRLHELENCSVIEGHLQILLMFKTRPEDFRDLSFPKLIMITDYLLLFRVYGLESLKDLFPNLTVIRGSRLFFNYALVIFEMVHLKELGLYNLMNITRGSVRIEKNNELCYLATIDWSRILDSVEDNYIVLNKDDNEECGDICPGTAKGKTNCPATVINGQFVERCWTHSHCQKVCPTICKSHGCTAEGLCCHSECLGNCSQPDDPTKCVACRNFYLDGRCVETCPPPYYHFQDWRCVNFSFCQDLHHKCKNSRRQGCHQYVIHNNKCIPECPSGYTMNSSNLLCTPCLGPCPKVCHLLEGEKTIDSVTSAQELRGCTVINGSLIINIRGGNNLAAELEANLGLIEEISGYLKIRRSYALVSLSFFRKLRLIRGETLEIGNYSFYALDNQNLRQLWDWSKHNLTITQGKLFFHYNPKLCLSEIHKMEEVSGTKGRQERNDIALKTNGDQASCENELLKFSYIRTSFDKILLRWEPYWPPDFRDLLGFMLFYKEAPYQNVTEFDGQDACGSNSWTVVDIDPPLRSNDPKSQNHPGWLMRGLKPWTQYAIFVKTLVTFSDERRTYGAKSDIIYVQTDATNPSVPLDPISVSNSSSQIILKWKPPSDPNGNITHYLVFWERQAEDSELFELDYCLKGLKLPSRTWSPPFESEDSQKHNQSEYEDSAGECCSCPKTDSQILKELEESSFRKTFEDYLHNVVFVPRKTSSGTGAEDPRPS
Sequence of Insulin receptor (Homo sapiens) (P06213 763-1382 limits assumed): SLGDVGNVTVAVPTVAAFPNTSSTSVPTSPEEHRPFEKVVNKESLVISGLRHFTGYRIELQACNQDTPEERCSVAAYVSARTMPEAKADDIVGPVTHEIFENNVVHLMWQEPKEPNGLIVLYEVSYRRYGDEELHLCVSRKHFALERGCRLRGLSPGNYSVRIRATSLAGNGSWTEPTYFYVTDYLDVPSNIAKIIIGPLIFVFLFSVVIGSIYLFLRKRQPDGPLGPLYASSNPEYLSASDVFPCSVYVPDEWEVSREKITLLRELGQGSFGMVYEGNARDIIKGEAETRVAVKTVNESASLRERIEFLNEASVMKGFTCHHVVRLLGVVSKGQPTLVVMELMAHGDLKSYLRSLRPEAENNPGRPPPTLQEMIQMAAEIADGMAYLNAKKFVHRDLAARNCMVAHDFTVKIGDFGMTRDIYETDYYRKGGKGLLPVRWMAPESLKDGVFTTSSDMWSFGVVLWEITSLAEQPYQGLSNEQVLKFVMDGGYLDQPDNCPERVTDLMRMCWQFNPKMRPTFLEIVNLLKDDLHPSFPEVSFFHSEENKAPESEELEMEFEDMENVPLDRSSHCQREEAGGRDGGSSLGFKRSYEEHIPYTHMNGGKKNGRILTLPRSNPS
Sequence of Tyrosine-protein kinase Fyn (Homo sapiens) (P06241 2-537 limits assumed): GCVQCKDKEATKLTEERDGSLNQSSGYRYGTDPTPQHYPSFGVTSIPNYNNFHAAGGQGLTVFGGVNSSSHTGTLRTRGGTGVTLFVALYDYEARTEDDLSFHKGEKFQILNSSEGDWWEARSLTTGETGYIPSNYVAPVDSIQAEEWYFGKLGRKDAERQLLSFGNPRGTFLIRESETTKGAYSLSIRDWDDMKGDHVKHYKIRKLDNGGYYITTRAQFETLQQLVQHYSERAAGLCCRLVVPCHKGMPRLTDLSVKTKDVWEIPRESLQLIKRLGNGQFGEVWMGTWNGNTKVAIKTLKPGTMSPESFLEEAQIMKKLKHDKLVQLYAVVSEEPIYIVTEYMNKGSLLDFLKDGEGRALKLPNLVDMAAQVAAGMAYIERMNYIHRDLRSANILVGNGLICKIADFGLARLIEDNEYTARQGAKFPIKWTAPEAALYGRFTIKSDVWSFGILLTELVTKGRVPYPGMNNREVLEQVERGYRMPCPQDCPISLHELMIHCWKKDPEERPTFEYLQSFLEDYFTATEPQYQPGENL

For `COc1cc(Nc2ncc(-c3ccccc3)o2)cc(OC)c1OC`, the inhibition is 8.49% in test [1]; -0.55% in [2]; 2.1% in test [3]; 5.82% in test [4]; 63.1% in test [5]; 7.69% in test [6]. Besides, the inhibition came to 36.7% in test [7]; 20.1% in test [8]; 57.6% in test [9]; 6.4% in [10]; 37.5% in test [11]; 3.3% in test [12]. The inhibition in test [13] was 31.2%; in test [14] it was 1.91%; in test [15], 2.07%; in test [16], 4.48%; in test [17] it was -0.22%; in test [18], -2.58%. Further, the figures for the inhibition in test [19] and in [20] were -1.95% and -0.21%, respectively.

As to `C/C(Nc1ccc(S(N)(=O)=O)cc1)=C1/C(=O)Nc2ccccc21`, the inhibition in test [1] was 1.67%; in test [2], -0.74%; in test [3], -0.72%; in [4], 8.06%; in test [5] it was 46.8%; in [6], 7.83%. The inhibition in test [7] is 32.9%; in test [8] it was 12.1%; in test [9], 50.6%; in test [10], 1.2%; in test [11] it was 2.57%; in test [12], -0.82%. For the same compound, the inhibition in test [13] is 6.24%; in test [14] it was 0.12%; in test [15], 9.94%; in [16] it was 2.85%; in test [17], 12.7%; in test [18], -2.56%. Moreover, the inhibition was -0.64% in [19] and -0.1% in [20].

As to `CS(=O)(=O)CCNCc1cc(-c2cc3c(Nc4ccc(OCc5cccc(F)c5)c(Cl)c4)ncnc3s2)cs1`, the inhibition was found to be 8.5% in test [1]; 6.1% in test [2]; 8.12% in test [3]; 9.23% in test [4]; 5.05% in [5]; 1.58% in [6]. The inhibition is -1.31% in test [7]; 7.21% in [8]; 7.82% in [9]; 0.55% in test [10]; 2.71% in test [11]; 6.52% in test [12]. The inhibition in test [13] was determined as 7.87%; in test [14] it was 5.7%; in [15] it was 4.5%; in test [16], 11.5%; in test [17], 4.74%; in [18], 1.69%. In addition, the results for the inhibition in test [19] and in test [20] were 2.82% and 1.89%, respectively.

Values taken from ChEMBL document CHEMBL1961873, “Compounds: GSK PKIS; Assays: Nanosyn kinase panel” (2012).
